PubChem BioAssay (EPA / NIEHS)
Results filed as inconclusive are left out. Where a structure was tested more than once in an assay, its records may differ in their call. The source made the active and inactive calls. Rule for the calls, unless noted: active = hit-call score of the fitted dose curve at least 0.9, where 1 is the maximum; inconclusive = response in the unintended direction; inactive = score below 0.9.

Legend:
[1] = biological target: human Peroxisome Proliferator-activated Receptor alpha (PPARa), PPARA (gene 5465) (UniProt Q07869); experiment: ATG_PPARa_TRANS: Attagene TRANS-FACTORIAL HepG2 Assay for human Peroxisome Proliferator-activated Receptor alpha (PPARa) (AID 2283001)
Procedure, shortened: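 Measures transcriptional activity of an exogenous chimeric PPARa-Gal4 protein in transiently transfected HepG2 cells after 24 h dosing. Reporter mRNA quantified via RT-PCR and capillary electrophoresis; DMSO served as negative control.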

[2] = read-out: Intercellular Adhesion Molecule 1 (ICAM1), ICAM1 (gene 3383); experiment: BSK_3C_ICAM1: BioMAP Diversity Plus: 3C Assay for Intercellular Adhesion Molecule 1 (ICAM1) Biomarker Activity (AID 2283003; active = hit-call score of the fitted dose curve at least 0.9, where 1 is the maximum; inactive = score below 0.9); settings: primary human endothelial cells (HUVEC); actives raise or lower the signal
Procedure, shortened: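 Human vascular endothelial primary cells, 3C conditions, 24 h treatment. ICAM-1 by ELISA.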

[3] = biological target: human Retinoic Acid Receptor beta (RARb), RARB (gene 5915) (UniProt P10826); experiment: ATG_RARb_TRANS: Attagene TRANS-FACTORIAL HepG2 Assay for human Retinoic Acid Receptor beta (AID 2283004)
Procedure, shortened: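 Fluorescent capillary-electrophoresis detection of GAL4-UAS reporter mRNA defines the endpoint, with induction over DMSO-treated wells scored as activity. Transiently transfected human hepatoma HepG2 cells expressing exogenous NR–Gal4 proteins are exposed to test chemicals for 24 h.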

[4] = BSK_3C_Proliferation: Cell Proliferation Assessment in the BioMAP Diversity Plus: 3C Assay (AID 2283006; active = hit-call score of the fitted dose curve at least 0.9, where 1 is the maximum; inactive = score below 0.9); settings: primary human endothelial cells (HUVEC)
Procedure, shortened: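 Proliferation of human vascular endothelial primary cells after 48 h dosing, quantified as SRB-stained protein at 560 nm relative to DMSO.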

[5] = biological target: Peroxisome proliferator-activated receptor gamma (Homo sapiens) (UniProt P37231); experiment: ATG_PPARg_TRANS: Attagene TRANS-FACTORIAL HepG2 Assay for human Peroxisome Proliferator-activated Receptor-gamma (PPARg) (AID 2283007)
Procedure, shortened: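 A TRANS-format multiplexed reporter assay measures activity of an exogenous chimeric NR-Gal4 protein in HepG2 cells. After 24 h of chemical exposure, reporter transcripts are amplified, fluorescently labelled and sized by capillary electrophoresis, with gain of signal scored against DMSO.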

[6] = biological target: Nuclear receptor subfamily 1 group I member 2 (Homo sapiens) (UniProt O75469); experiment: ATG_PXR_TRANS: Attagene TRANS-FACTORIAL HepG2 Assay for human Pregnane X Receptor (PXR) (AID 2283008)
Procedure, shortened: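 Measures mRNA induction of a GAL4-UAS-driven reporter in human HepG2 cells transiently expressing PXR fused to Gal4, following 24 h treatment. DMSO served as negative control and baseline.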

[7] = biological target: human RAR-related Orphan Receptor gamma (RORg), RORC (gene 6097) (UniProt P51449); experiment: ATG_RORg_TRANS: Attagene TRANS-FACTORIAL HepG2 Assay for human RAR-related Orphan Receptor gamma (RORg) (AID 2283011)
Procedure, shortened: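 Chimeric RORg-Gal4 transactivation in transfected HepG2; 24 h exposure; RT-PCR/capillary electrophoresis readout of reporter mRNA, DMSO baseline.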

[8] = biological target: Retinoic acid receptor RXR-alpha (Homo sapiens) (UniProt P19793); experiment: ATG_RXRa_TRANS: Attagene TRANS-FACTORIAL HepG2 Assay for human Retinoid X Receptor alpha (RXRa) (AID 2283012)
Procedure, shortened: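 Cells (HepG2) carried transiently transfected GAL4-responsive reporter units. Following a 24 h chemical incubation, reporter mRNA induction was read via RT-PCR fragment analysis; DMSO served as negative control and baseline.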

[9] = biological target: human Retinoid X Receptor beta (RXRb), RXRB (gene 6257) (UniProt P28702); experiment: ATG_RXRb_TRANS: Attagene TRANS-FACTORIAL HepG2 Assay for human Retinoid X Receptor beta (RXRb) (AID 2283013)
Procedure, shortened: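 Multiplexed TRANS reporter assay in HepG2; 24 h dosing; reporter mRNA by RT-PCR/CE fluorescence; gain-of-signal relative to DMSO.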

[10] = read-out: E-selectin (Homo sapiens) (UniProt P16581); experiment: BSK_3C_Eselectin: BioMAP Diversity Plus: 3C Assay for Eselectin Biomarker Activity (AID 2283015; active = hit-call score of the fitted dose curve at least 0.9, where 1 is the maximum; inactive = score below 0.9;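 note: cell surface E-selectin protein quantified by ELISA 24 h after dosing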); settings: primary human endothelial cells (HUVEC); actives raise or lower the signal
Procedure, shortened: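 Endpoint derived by bidirectional fitting against DMSO vehicle; signal is ELISA-detected E-selectin from primary HUVEC at 24 h post-dosing, with parallel SRB staining (0.1% SRB, 560 nm) flagging cytotoxicity.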

[11] = read-out: Monocyte Chemoattractant Protein-1 (MCP1), CCL2 (gene 6347); experiment: BSK_3C_MCP1: BioMAP Diversity Plus: 3C Assay for Monocyte Chemoattractant Protein-1 (MCP1) Biomarker Activity (AID 2283017; active = hit-call score of the fitted dose curve at least 0.9, where 1 is the maximum; inactive = score below 0.9); settings: primary human endothelial cells (HUVEC); actives raise or lower the signal
Procedure, shortened: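 Using human vascular primary endothelium, researchers measured MCP-1 by ELISA 24 h after treatment, with DMSO serving as negative control for bidirectional fitting.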

[12] = read-out: Monocyte Chemoattractant Protein-1 (MCP1), CCL2 (gene 6347); experiment: BSK_4H_MCP1: BioMAP Diversity Plus: 4H Assay for Monocyte Chemoattractant Protein-1 (MCP1) Biomarker Activity (AID 2283018; active = hit-call score of the fitted dose curve at least 0.9, where 1 is the maximum; inactive = score below 0.9); settings: primary human endothelial cells (HUVEC); actives raise or lower the signal
Procedure, shortened: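 Readout: MCP-1 ELISA on compound-treated HUVEC, sampled 24 h post-dosing. Baseline and negative control DMSO; bidirectional fit. Overt toxicity checked alongside by sulforhodamine B protein staining at time of biomarker measurement.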

[13] = biological target: Retinoic acid receptor alpha (Homo sapiens) (UniProt P10276); experiment: ATG_RARa_TRANS: Attagene TRANS-FACTORIAL HepG2 Assay for human Retinoic Acid Receptor alpha (RARa) (AID 2283005)
Procedure, shortened: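 HepG2 transiently transfected with multiplex GAL4-UAS reporter units including a human RARa–GAL4 chimera; 24 h compound exposure. Reporter mRNA quantified by RT-PCR, 6-FAM labeling and capillary electrophoresis; gain of signal versus DMSO.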

[14] = biological target: human Thyroid Receptor alpha (THRa1), THRA (gene 7067) (UniProt P10827); experiment: ATG_THRa1_TRANS: Attagene TRANS-FACTORIAL HepG2 Assay for human Thyroid Receptor alpha (THRa1) (AID 2283014)
Procedure, shortened: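 Measured here is mRNA from a GAL4-UAS reporter in transfected HepG2 cells carrying a Gal4-fused receptor, 24 h post-dose. DMSO served as negative control and baseline.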

[15] = biological target: human Retinoic Acid Receptor gamma (RARg), RARG (gene 5916) (UniProt P13631); experiment: ATG_RARg_TRANS: Attagene TRANS-FACTORIAL HepG2 Assay for human Retinoic Acid Receptor gamma (RARg) (AID 2283009)
Procedure, shortened: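 HepG2, RARg-GAL4 TRANS system, 24 h exposure; reporter mRNA by RT-PCR + CE fluorescence; increase over DMSO.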

[16] = biological target: human Peroxisome Proliferator-activated Receptor delta (PPARd), PPARD (gene 5467) (UniProt Q03181); experiment: ATG_PPARd_TRANS: Attagene TRANS-FACTORIAL HepG2 Assay for human Peroxisome Proliferator-activated Receptor delta (PPARd) (AID 2283002)
Procedure, shortened: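 HepG2 cells transiently transfected with GAL4-UAS multiplexed reporter units driven by exogenous chimeric NR-GAL4 proteins; 24 h compound exposure. Reporter mRNA measured by RT-PCR, 6-FAM primer extension, HpaI digestion and capillary electrophoresis; gain of signal fitted relative to DMSO.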

[17] = biological target: human RAR-related Orphan Receptor beta (RORb), RORB (gene 6096) (UniProt Q92753); experiment: ATG_RORb_TRANS: Attagene TRANS-FACTORIAL HepG2 Assay for human RAR-related Orphan Receptor beta (RORb) (AID 2283010)
Procedure, shortened: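 In this TRANS-format test, human HepG2 cells express chimeric NR-Gal4 fusion proteins driving GAL4-UAS reporters. After 24 h dosing, reporter transcripts are measured by fluorescent RT-PCR/capillary electrophoresis, with DMSO as negative control.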

[18] = read-out: Interleukin-1 alpha (IL1a), IL1A (gene 3552); experiment: BSK_BE3C_IL1a: BioMAP Diversity Plus: BE3C Assay for Interleukin-1 alpha (IL1a) Biomarker Activity (AID 2283016; active = hit-call score of the fitted dose curve at least 0.9, where 1 is the maximum; inactive = score below 0.9); settings: primary human bronchial epithelial cells; actives raise or lower the signal
Procedure, shortened: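 Cultures of primary human bronchial epithelial cells receive test chemical. After 24 h, IL-1a is quantified by ELISA, while parallel wells are fixed in TCA and SRB-stained for total protein. Changes in either direction are fitted relative to DMSO.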

[19] = read-out: Human Leukocyte Antigen - DR isotype (HLADR), HLA-DRA (gene 3122); experiment: BSK_3C_HLADR: BioMAP Diversity Plus: 3C Assay for Human Leukocyte Antigen - DR isotype (HLADR) Biomarker Activity (AID 2283019; active = hit-call score of the fitted dose curve at least 0.9, where 1 is the maximum; inactive = score below 0.9;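 note: ELISA of cell-surface HLA-DR on HUVEC 24 h after dosing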); settings: primary human endothelial cells (HUVEC); actives raise or lower the signal
Procedure, shortened: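 Compound added to primary HUVEC cultures, 24 h incubation, then HLA-DR determined by ELISA; endpoint derived by bidirectional fitting relative to DMSO negative control.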

Measured: AC50

Chain of human Retinoid X Receptor beta (RXRb), RXRB (gene 6257) (P28702 whole entry, looked up): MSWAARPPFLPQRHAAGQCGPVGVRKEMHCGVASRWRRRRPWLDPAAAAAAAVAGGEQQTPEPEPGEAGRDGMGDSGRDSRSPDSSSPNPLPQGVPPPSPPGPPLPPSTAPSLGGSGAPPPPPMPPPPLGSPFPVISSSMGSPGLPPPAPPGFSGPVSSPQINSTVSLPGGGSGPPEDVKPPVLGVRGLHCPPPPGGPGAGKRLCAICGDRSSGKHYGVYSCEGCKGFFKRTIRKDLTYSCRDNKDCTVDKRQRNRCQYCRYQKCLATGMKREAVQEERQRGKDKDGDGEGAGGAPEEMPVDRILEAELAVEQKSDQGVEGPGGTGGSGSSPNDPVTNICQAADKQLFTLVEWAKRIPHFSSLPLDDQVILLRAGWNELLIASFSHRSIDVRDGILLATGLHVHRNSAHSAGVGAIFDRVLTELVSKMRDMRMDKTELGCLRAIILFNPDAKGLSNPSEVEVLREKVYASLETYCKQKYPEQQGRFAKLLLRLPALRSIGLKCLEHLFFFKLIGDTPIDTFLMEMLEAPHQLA
Chain of human RAR-related Orphan Receptor beta (RORb), RORB (gene 6096) (Q92753 whole entry, looked up, the tested form may be a part): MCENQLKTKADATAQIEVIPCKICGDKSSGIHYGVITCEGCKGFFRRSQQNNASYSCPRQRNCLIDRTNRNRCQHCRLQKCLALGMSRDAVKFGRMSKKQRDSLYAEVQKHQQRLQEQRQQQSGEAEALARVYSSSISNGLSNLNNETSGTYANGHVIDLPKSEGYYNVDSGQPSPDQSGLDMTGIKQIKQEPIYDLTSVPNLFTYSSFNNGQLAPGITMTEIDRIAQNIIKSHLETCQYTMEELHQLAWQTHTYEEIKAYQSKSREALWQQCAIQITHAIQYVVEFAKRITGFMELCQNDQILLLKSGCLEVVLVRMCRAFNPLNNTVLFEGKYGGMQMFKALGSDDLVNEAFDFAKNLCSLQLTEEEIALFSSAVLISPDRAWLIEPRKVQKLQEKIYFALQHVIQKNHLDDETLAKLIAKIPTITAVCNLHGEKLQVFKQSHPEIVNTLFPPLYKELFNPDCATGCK
Chain of human Peroxisome Proliferator-activated Receptor delta (PPARd), PPARD (gene 5467) (Q03181 whole entry, looked up, the tested form may be a part): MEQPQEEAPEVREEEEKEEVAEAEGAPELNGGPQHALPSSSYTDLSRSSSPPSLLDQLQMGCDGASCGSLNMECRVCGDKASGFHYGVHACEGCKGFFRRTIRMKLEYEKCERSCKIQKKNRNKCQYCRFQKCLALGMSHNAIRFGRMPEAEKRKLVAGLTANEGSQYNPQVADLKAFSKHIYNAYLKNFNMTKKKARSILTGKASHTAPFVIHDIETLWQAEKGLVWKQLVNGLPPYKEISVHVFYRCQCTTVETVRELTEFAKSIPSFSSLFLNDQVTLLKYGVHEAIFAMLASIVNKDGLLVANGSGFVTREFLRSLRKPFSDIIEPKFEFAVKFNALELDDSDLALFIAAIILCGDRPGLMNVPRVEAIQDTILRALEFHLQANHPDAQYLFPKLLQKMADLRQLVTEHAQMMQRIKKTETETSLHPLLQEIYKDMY
Chain of Retinoic acid receptor alpha (Homo sapiens) (P10276 whole entry, looked up, the tested form may be a part): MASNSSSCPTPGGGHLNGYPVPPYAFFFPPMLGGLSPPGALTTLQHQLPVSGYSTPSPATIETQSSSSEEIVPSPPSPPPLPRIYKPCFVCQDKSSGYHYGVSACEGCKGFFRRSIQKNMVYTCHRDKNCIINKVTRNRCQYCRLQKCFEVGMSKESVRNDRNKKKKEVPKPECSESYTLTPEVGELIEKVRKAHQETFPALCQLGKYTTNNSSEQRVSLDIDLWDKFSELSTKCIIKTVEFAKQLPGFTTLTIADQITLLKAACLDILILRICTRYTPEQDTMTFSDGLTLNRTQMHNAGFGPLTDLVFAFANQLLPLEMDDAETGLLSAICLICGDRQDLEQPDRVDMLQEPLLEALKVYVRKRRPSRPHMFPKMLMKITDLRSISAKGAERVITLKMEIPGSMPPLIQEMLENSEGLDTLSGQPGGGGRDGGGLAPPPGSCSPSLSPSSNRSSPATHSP
Chain of Peroxisome proliferator-activated receptor gamma (Homo sapiens) (P37231 whole entry, looked up, the tested form may be a part): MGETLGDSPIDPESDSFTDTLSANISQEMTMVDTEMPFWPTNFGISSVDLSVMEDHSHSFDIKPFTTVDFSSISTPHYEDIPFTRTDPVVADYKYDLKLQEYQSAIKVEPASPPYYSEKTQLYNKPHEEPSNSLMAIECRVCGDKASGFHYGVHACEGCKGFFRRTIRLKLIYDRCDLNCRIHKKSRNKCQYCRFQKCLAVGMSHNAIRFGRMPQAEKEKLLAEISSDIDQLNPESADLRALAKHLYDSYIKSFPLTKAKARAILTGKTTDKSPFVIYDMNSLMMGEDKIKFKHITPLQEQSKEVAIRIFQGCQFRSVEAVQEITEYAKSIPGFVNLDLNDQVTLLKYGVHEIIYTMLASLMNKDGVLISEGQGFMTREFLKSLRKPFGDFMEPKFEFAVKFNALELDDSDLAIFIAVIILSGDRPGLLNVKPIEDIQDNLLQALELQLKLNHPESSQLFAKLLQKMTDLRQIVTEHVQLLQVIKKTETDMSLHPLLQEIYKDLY
Chain of human Retinoic Acid Receptor gamma (RARg), RARG (gene 5916) (P13631 whole entry, looked up, the tested form may be a part): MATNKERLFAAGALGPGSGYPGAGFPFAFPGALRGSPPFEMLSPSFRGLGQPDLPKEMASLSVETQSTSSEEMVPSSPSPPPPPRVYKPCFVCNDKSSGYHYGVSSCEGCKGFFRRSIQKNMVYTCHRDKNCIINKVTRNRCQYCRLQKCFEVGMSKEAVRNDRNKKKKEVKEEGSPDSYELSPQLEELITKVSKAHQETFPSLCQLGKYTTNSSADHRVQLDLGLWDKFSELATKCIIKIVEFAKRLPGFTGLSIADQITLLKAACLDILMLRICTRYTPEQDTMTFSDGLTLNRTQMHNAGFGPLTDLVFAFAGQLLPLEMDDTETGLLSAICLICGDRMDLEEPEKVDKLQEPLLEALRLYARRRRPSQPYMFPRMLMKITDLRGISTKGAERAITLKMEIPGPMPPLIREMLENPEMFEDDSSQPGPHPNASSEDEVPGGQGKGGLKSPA
Chain of human Peroxisome Proliferator-activated Receptor alpha (PPARa), PPARA (gene 5465) (Q07869 whole entry, looked up, the tested form may be a part): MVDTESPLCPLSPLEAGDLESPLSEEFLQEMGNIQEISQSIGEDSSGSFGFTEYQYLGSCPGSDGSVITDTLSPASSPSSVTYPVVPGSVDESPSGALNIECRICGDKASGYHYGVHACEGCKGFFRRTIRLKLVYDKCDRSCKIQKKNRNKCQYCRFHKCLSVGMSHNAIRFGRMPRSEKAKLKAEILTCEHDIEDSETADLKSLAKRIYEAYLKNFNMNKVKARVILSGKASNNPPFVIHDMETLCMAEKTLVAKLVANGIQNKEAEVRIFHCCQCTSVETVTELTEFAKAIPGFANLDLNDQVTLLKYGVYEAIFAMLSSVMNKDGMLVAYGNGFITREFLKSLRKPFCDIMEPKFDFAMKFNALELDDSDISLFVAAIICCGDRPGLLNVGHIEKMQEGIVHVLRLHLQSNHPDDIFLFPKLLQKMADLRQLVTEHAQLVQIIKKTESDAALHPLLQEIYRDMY
Chain of Nuclear receptor subfamily 1 group I member 2 (Homo sapiens) (O75469 whole entry, looked up, the tested form may be a part): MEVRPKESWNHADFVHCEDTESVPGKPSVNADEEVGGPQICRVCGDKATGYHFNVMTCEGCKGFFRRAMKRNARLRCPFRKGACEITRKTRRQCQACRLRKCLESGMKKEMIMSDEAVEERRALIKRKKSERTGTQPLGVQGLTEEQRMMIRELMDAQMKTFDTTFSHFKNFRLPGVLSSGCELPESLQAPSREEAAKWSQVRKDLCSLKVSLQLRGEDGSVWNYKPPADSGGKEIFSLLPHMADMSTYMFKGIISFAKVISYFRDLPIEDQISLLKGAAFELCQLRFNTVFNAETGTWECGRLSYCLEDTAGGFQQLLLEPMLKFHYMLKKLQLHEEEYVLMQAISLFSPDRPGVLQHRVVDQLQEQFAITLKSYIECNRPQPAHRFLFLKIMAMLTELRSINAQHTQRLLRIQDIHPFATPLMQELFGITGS
Chain of Retinoic acid receptor RXR-alpha (Homo sapiens) (P19793 whole entry, looked up, the tested form may be a part): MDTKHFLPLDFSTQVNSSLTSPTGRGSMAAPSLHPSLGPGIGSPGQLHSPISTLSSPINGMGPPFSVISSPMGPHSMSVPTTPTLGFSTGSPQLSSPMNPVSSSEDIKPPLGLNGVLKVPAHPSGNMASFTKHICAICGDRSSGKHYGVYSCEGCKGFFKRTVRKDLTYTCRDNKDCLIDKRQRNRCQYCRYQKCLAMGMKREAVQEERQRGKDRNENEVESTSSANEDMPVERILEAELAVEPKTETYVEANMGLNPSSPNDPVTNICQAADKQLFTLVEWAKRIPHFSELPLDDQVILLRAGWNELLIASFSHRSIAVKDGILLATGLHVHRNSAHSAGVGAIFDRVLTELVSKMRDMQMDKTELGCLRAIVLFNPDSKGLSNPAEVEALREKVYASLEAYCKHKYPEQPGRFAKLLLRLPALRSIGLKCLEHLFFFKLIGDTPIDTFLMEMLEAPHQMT
Chain of E-selectin (Homo sapiens) (P16581 whole entry, looked up): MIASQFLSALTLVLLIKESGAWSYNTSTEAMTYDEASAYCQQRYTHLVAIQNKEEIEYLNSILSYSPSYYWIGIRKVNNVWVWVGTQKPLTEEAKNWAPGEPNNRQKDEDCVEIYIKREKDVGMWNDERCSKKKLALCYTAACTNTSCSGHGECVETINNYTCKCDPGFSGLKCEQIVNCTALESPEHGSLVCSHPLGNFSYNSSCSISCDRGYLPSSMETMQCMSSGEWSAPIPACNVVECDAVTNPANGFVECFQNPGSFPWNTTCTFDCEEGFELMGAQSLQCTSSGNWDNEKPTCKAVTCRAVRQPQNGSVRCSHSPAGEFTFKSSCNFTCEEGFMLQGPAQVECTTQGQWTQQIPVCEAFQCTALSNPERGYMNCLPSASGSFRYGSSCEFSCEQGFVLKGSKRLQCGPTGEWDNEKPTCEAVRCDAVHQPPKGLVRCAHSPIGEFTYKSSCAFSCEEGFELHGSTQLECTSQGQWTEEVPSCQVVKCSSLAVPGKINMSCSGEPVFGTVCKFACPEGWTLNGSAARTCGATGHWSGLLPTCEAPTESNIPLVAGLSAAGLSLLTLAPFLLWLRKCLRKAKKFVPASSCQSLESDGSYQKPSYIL

O=S(=O)(OCC(F)(F)F)C(F)(F)C(F)(F)C(F)(F)C(F)(F)F
active: [5] 107 µM
not listed: [13] | [14] | [15] | [16] | [17] | [18] | [19]
inactive: all other assays above

CC(=O)C=O
inactive: [1] | [13] | [7] | [8] | [14]

CC1CCCCC1
inactive: [1] | [13] | [5] | [6] | [15] | [7] | [9] | [14]

CC(=O)c1ccccc1N
inactive: [1] | [16] | [6] | [17] | [7] | [9] | [14]

O=S(=O)(O)CCC(F)(F)C(F)(F)C(F)(F)C(F)(F)F
inactive: [16] | [2] | [13] | [5] | [6] | [14] | [10] | [18] | [11] | [12]

NCC(F)(F)C(F)(F)C(F)(F)C(F)(F)C(F)(F)C(F)(F)C(F)(F)C(F)(F)F
inactive: [1] | [2] | [3] | [13] | [4] | [5] | [15] | [9] | [14] | [10] | [11] | [12]
active: [11] 0.57 µM

CC1=CCC2C(=O)OC(=O)C2C1 (stereo not drawn)
inactive: [1] | [15]

CCCCCCCCCCCCCCCCC
inactive: [1] | [16] | [17] | [9]

Cc1ccc([N+](=O)[O-])c(C)c1
inactive: [1] | [16] | [5] | [17] | [7] | [9] | [14]

COc1ccccc1C=O
inactive: [1] | [16] | [17] | [8] | [9] | [14]

O=C(O)C(F)(F)C(F)(F)C(F)(F)C(=O)O
active: [5] 84.1 µM
not listed: [3] | [6] | [8] | [9] | [13] | [16] | [17]
inactive: all other assays above

OCC(F)(F)C(F)(F)C(F)(F)C(F)(F)C(F)(F)C(F)(F)C(F)(F)C(F)(F)CO
inactive: [16] | [2] | [5] | [10] | [11] | [12]
active: [6] 14.4 µM

OCC(O)CC(F)(F)C(F)(F)C(F)(F)C(F)(F)F (stereo not drawn)
inactive: [1] | [2] | [5] | [8] | [10] | [18] | [11] | [12] | [19]

c1ccc(C[P+](c2ccccc2)(c2ccccc2)c2ccccc2)cc1
active: [14] 18.6 µM
inactive: [1] | [3] | [13] | [5] | [6] | [15]

Cc1cc(=O)[nH]c(C(C)C)n1
inactive: [1] | [16] | [6] | [15] | [17] | [7] | [9]

CCC(C)CO (stereo not drawn)
inactive: [1] | [5] | [6] | [15] | [17] | [14]

Oc1ccc(C2(c3ccc(O)c(C4CCCCC4)c3)CCCCC2)cc1C1CCCCC1
active: [5] 2.92 µM | [6] 0.977 µM
inactive: [1] | [13] | [15] | [14]
